High-throughput results (PubChem)
Compounds with a hit are over-represented: about 3.5% of the library has one in this group of screens.
GPR151 activ: human GPR151 activation; 1% of 650,000 active; PathHunter beta-arrestin GPR151 cells, luminescence; activation, % at 11.2 µM; AID 1508602; in the data active = activation above about 4.9%;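 note: 0% = median of compound wells and 100% = cells with positive control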
TEAD-YAP inh: TEAD-YAP interaction inhibition | HEK-TIYL cells, TEAD-Gal4/YAP UAS-luciferase luminescence | inhibition, % at 9.12 µM | 1.4% of 640,000 active | AID 1259422; in the data active = inhibition above about 32%;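 note: 0% = median of test compound wells and 100% = reference inhibitor wells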
FBW7 act: human FBW7 E3 ligase activation, primary screen; Q969H0; AlphaScreen FBW7–phospho-cyclin E peptide binding, activator screen; normalized activity (activation), % at 26.1 µM; 0.13% of 650,000 active; in the data active = normalized activity above about 1.9%;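 note: purified mutant Fbw7 with reduced substrate affinity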
MITF inh: blocks human microphthalmia-associated transcription factor. AlphaScreen MITF homodimerization, bead proximity signal. inhibition, % at 2.6 µM. 0.91% of 650,000 active. AID 1259374; in the data active = inhibition above about 50%;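 note: 0% = vehicle wells with protein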
Target sequence (O75030 whole entry, looked up): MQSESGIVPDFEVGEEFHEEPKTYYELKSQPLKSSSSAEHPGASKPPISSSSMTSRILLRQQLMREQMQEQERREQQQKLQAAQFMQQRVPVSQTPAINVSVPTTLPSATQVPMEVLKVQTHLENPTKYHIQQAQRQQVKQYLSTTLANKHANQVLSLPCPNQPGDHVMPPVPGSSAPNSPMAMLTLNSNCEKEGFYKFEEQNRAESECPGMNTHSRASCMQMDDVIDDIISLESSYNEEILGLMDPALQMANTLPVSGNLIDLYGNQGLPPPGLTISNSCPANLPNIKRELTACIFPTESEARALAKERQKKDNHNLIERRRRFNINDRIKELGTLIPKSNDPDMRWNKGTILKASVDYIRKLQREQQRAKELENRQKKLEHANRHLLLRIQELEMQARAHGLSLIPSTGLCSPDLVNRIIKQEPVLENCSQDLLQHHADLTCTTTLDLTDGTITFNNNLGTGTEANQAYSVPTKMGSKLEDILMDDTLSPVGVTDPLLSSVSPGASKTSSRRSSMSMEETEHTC
An asterisk follows results filed as active; · = not tested or not shown.

SMILES | GPR151 activ | TEAD-YAP inh | FBW7 act | MITF inh
CN1C=CC(=C2C(=O)c3ccccc3C2=O)C=C1 | -5 | 5 | 0 | 4
CCOc1ccc(-n2c(-c3ccccc3)csc2=NC(C)=O)cc1 | -1 | -5 | 0 | -1
COc1cccc(-c2nn(C)c3sc(C(=O)N4CCN(c5ccccn5)CC4)cc23)c1 | 0 | 35* | 0 | -4
Nc1ccc(C(=O)Nc2nc3cc4sc(NC(=O)c5ccc(N)cc5)nc4cc3s2)cc1 | -1 | -1 | 6.7* | -86
Cc1noc(C)c1-c1nc2c(Nc3ccc(N4CCOCC4)cc3)ncnc2n1C(C)C | -2 | -3 | 0 | 11
COc1ccc(C)cc1S(=O)(=O)N1CCN(c2ccc(-c3ccncc3)nn2)CC1 | -2 | 1 | 0 | 8
CCCC(=O)N1CCCC(c2nc(-c3cccc(OC)c3)no2)C1 (centres undefined) | -1 | -8 | 0 | 0
O=C(N/N=C/c1ccco1)C1CC12CCC2 (centres undefined) | 0 | -18 | 0 | 43
O=C(Nc1ccccc1)C1CC12CCN(C(=O)Cc1ccccc1F)CC2 (centres undefined) | 0 | 1 | 0 | -4
c1cc(Nc2nc(Nc3ccc4c(c3)OCO4)c3[nH]cnc3n2)ncn1 | 0 | -27 | 27* | 9
CCOC(=O)c1[nH]c2c(c1C)C(=O)CC(c1cc(OC)ccc1OC)C2 (centres undefined) | 1 | 44* | 0 | 7
COc1cc(C2C=C(c3ccc(C)cc3)Nc3ncnn32)cc(OC)c1OC (centres undefined) | -2 | 62* | 0 | 8
c1ccc(Oc2cccc(Oc3cccc(Oc4cccc(Oc5ccccc5)c4)c3)c2)cc1 | 1 | -6 | 0 | -4
N#CC(C#N)C(C#N)(C#N)C1CCC/C(=C\c2ccco2)C1=O (centres undefined) | 2 | -2 | -1 | 81*
COCC(C)NC(=O)c1cnn2c(C(F)(F)F)cc(-c3cccs3)nc12 (centres undefined) | 1 | -4 | 0 | 18
Oc1c(CN2CCN(Cc3ccc4cccnc4c3O)CC2)ccc2cccnc12 | -2 | 38* | 0 | 114*
CCC(CO)Nc1ccc2ncc(-c3ccco3)n2n1 (centres undefined) | 0 | 33* | 0 | 20
C=C(C)Cn1c(C)cc(C)c(S(=O)(=O)c2ccccc2OC)c1=O | -1 | 4 | 0 | 6
c1cnc(Nc2nc(NCCN3CCOCC3)c3ncn(-c4ccsc4)c3n2)cn1 | 2 | 66* | 0 | 0
COc1cccc(/C=N/Nc2cccc3cccnc23)c1 | -4 | 44* | 0 | 15
Cc1ccc(NC(=O)c2cc(S(=O)(=O)NCCC3=CCCCC3)ccc2F)cc1F | -3 | 34* | 1 | 16
CCOc1ccc(S(=O)(=O)Nc2cc3c(C(=O)OCc4ccccc4)c(C)oc3c3ccccc23)cc1 | 1 | -1 | 0 | -2
O=C(N/N=C/c1ccco1)c1cc(O)c(O)c(O)c1 | -1 | -2 | 0 | 87*
COc1cc(/C=C2\SC(NC(C)=O)=NC2=O)cc(OC)c1OC | -1 | -7 | 0 | -13
CCOC(=O)c1c(NC=C(C#N)C#N)sc2c1CCCC2 | 0 | -1 | 0 | 1
SMILES | GPR151 activ | TEAD-YAP inh | FBW7 act | MITF inh
COc1ccc(C2Nn3c(C)nnc3SC2C(=O)Nc2ccccc2C(F)(F)F)cc1 (centres undefined) | 1 | 5 | 0 | -2
Cn1cc(-c2ccccc2NC(=O)Nc2ccccc2)cn1 | 0 | -17 | 0 | -1
CC(C)c1nc2ccc(-c3cnn(-c4cccc(CN5CCOCC5)c4)c3)cc2c(=O)[nH]1 | 1 | 14 | 0 | -8
COc1ccc(C(=O)NNC(=O)CSc2nc3sc(C)c(C)c3c(=O)[nH]2)cc1 | 5 | 7 | 0 | 17
CCCOc1ccc(/C(O)=C2/C(=O)C(=O)N(CCN(C)C)C2c2ccc(F)cc2)c(C)c1 (centres undefined) | -1 | 9 | 1 | 11
COc1cc(C(=O)OCC(=O)NC(C)C)c([N+](=O)[O-])cc1OC | -2 | 6 | 0 | 9
Cc1ncn(-c2ccc(Nc3nccc(-c4cc(C#N)cc(N5CCCC5)c4)n3)cc2)n1 | -1 | -6 | 0 | 2
CC(=O)Nc1ccc(NC2=C(N3CCOCC3)C(=O)c3ccccc3C2=O)cc1 | -1 | -5 | 0 | 11
O=C(O)CC1S/C(=N/N=C/c2cccc([N+](=O)[O-])c2O)NC1=O (centres undefined) | 0 | -8 | -1 | 91*
O=C1/C(=C/c2ccco2)CCc2ccccc21 | -3 | -54 | 0 | 22
c1ccc2c(NCCCN3CCOCC3)ncnc2c1 | 1 | 4 | 1 | 13
COc1ccc(CNC(=O)Cc2ccc(-n3cccc3)cc2)cc1 | -1 | 45* | 0 | 16
C=CCOC(=O)c1[nH]c2c(c1C)C(=O)CC(c1cc(OC)ccc1OC)C2 (centres undefined) | 0 | 42* | 0 | -4
O=C(Nc1ccc(Cl)cc1)NC1(C(=O)Nc2ccc3c(c2)OCCO3)CCCCC1 | 0 | -2 | 0 | 10
O=C(Nc1cc(C(F)(F)F)ccc1N1CCCC1)c1cc([N+](=O)[O-])ccc1Cl | -1 | 86* | 0 | 7
Nn1c(Cc2ccccc2F)nnc1SCc1cc(=O)oc2cc(O)c(O)cc12 | -1 | 6 | -1 | 95*
CCOC(=O)C1CCCN(C(=O)c2cc3c(-c4cccc(OC)c4)nn(C)c3s2)C1 (centres undefined) | -1 | 38* | 0 | -12
CC(C)(C)C1(C)OC(=O)C(=Cc2ccc(Br)o2)C(=O)O1 (centres undefined) | 0 | -11 | 0 | 69*
Cc1ccn2c(-c3csc(Nc4ccc(N(C)C)cc4)n3)c(C)nc2c1 | 1 | 54* | -1 | 12
CC(C)CCNC(=O)c1ccc2nc(N3CCOCC3)sc2c1 | 0 | -12 | 0 | 4
C=CCN1C(=O)C(CC(=O)Nc2ccccc2)SC1=Nc1ccc(C(=O)O)cc1 (centres undefined) | 0 | 8 | 0 | -4
CCc1ccc(CN2CCC(C(=O)N3CCCCC3)CC2)cc1 | 3 | -3 | 0 | 38
O=C(/C=C/Nc1ccc(F)cc1F)c1ccco1 | -2 | 64* | 0 | 3
CC(=O)c1cccc(NS(=O)(=O)c2ccc(NC(=O)c3ccccc3Cl)cc2)c1 | 0 | 39* | 0 | 4
Cc1ccccc1CSc1ncnc2c1nnn2-c1ccc(F)cc1 | 2 | 6 | 0 | -11
SMILES | GPR151 activ | TEAD-YAP inh | FBW7 act | MITF inh
Cc1ccc2nc3c(nc2c1)-c1ccccc1C3=O | 0 | -17 | 0 | -4
Cc1ccc(-c2cc(C(=O)N/N=C/c3cccc(O)c3)[nH]n2)cc1 | 1 | 35* | 0 | -7
CCOc1ccc(S(=O)(=O)Nc2cc3c(C(=O)OC)c(C)oc3c3ccccc23)cc1 | 2 | 63* | 0 | -2
CCOC(=O)c1[nH]c(C)c(C(=O)N2CCc3ccccc32)c1C | 0 | 49* | 0 | -4
Cc1ccc(NC(=O)Cn2c(-n3nc(C)cc3C)nc(C)cc2=O)cc1 | -1 | 43* | 1 | 4
CCOC(=O)N1CCN(c2c(NCc3ccc(F)cc3)c(=O)c2=O)CC1 | 2 | 55* | 0 | 0
Nc1ccc(NC(=O)c2ccc(C(c3ccc(C(=O)Nc4ccc(N)cc4N)cc3)(C(F)(F)F)C(F)(F)F)cc2)c(N)c1 | -1 | -7 | 0 | -4
CCc1ccccc1S(=O)(=O)Cc1ccc(C(=O)NC2CCCC2)o1 | 3 | 8 | 1 | 14
CCS(=O)(=O)NCC(c1ccco1)S(=O)(=O)c1ccc(F)cc1 (centres undefined) | 1 | -2 | 0 | -24
CC(C)(C)c1ccccc1NC(=O)COC(=O)c1nccnc1N | 0 | -7 | 0 | -4
